# This is a sample that favours compounds with a hit; in the whole collection about 9% have one here.
# Lamin A splicing – changes lamin A minigene splicing in HeLa cells; HeLa LMNA splicing GFP/RFP minigene ratio, 48 h; Potency, µM (doses to about 46.1 µM), without a hit: at the top dose ratio change, negative = inhibition, actives largely listed as inhibitors; 200,000 tested, 0.01% active; active means well fitted inhibition curve with a large enough effect in the signal ratio, with a control signal flat, not every such curve was filed as active; inconclusive means small, poorly fitted or top-dose-only effect, or effect the other way, or a change in a side signal; the % refers to the signal ratio; further: on the % scale 0 is the no-effect control and ±100 the full control effect
#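 S3 HeLa stable clones carrying a lamin A-EGFP splicing minigene plus DsRed2 were seeded at 600 cells/well in Opti-MEM with 2% FBS, pin-dosed and incubated 48 h at 37°C. Acumen cytometry (488 nm) gave the GFP/RFP total-intensity ratio.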
# HttQ103 aggreg – mutant huntingtin aggregation inhibition; 220,000 tested, 1.1% active; AID 1688; PC12 HttQ103-GFP aggregates, Acumen cytometry, 40 h; Potency, µM (series often up to 46.1 µM), for inactives: top-dose activity change, negative = inhibition, usual class: inhibitors; further: on the % scale 0 is the no-effect control and ±100 the full control effect; nearly all actives have a fitted effect of over 60% in size
#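 Ecdysone-promoter PC12 model expressing HTT exon 1 Q103 fused to GFP, induced by tebufenozide at 100 nM final. Compounds titrated; aggregates sized 1–25 µm scored on a 488 nm laser cytometer.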
# Luc counter – blocks Kinase-Glo luciferase, a counter-screen artifact; Q27757; Kinase-Glo luciferase, ATP luminescence, 8 min; Potency, µM (highest dose often 38.3 µM), for the others: at the highest dose activity change, negative = inhibition, actives largely listed as inhibitors; 200,000 tested, 0.28% active; further: on the % scale 0 is the no-effect control and ±100 the full control effect; nearly all actives have a fitted effect of over 60% in size
#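 Kinase-Glo luciferase light output from ATP and luciferin was measured with 10 uM ATP, within the enzyme's linear range. Buffer: 50 mM imidazole pH 7.2, 50 mM KCl, 7 mM MgCl2, 0.01% Tween 20, 0.05% BSA; luminescence read after 8 min at ambient temperature.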
# HPGD block – inhibitors of human 15-hydroxyprostaglandin dehydrogenase (HPGD); P15428; purified HPGD, NADH fluorescence kinetic, PGE2 substrate; Potency, µM, inactives show top-dose activity change, negative = inhibition, actives largely listed as inhibitors; 150,000 tested, 4.3% active; AID 894; active means well fitted inhibition curve with a large enough effect, not every such curve was filed as active; inconclusive means small, poorly fitted or top-dose-only effect, or another doubt; inactive means no such curve, though single readings can be large or run the other way; further: on the % scale 0 is the no-effect control and ±100 the full control effect
# Target sequence (P15428 whole entry, looked up): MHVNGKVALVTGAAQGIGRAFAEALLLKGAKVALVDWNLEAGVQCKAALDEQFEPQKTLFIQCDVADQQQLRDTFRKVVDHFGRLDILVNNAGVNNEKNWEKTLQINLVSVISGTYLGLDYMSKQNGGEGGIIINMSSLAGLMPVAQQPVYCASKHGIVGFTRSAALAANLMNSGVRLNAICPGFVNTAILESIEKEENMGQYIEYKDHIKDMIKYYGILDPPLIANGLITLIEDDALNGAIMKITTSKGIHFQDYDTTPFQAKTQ
#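 NADH formation kinetics: reaction with 30 uM PGE2 and 1 mM NAD+ (final), 20 nM enzyme, Tris-HCl pH 8 with Tween 20, after 15 min compound preincubation at room temperature. Fluorescence change, last versus first of five reads.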
# HTT ATP protect – cytoprotection in Huntington HTT-Q103 PC12 cell model; PC12 HTT-Q103 induced, cytoprotection, ATP luminescence, 40 h; Potency, µM (doses to about 56.4 µM), inactives show cytoprotection (ATP increase), usual class: activators; 230,000 tested, 0.14% active; AID 1471; further: % of control where 0% means no effect; nearly all actives have a fitted effect of over 45% in size
#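 Huntington model: PC12 line, ecdysone-inducible HTTQ103 exon1–GFP, tebufenozide 100 nM. Test articles in a dose series. Endpoint luminescence from cellular ATP.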
# ALDH1A1 block – blocks purified human ALDH1A1 activity | Purified ALDH1A1, NADH fluorescence, propionaldehyde substrate | Potency, µM (titrated, usually from 75.3 µM), without a hit: top-dose activity, negative = inhibition, hits mostly inhibitors | 220,000 tested, 7.3% active | AID 1030; active means well fitted inhibition curve with a large enough effect, not every such curve was filed as active; inconclusive means small, poorly fitted or top-dose-only effect, or another doubt; inactive means no such curve, though single readings can be large or run the other way;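 further: plate controls were no enzyme wells and a reference inhibitor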
# Target sequence (P00352 whole entry, looked up): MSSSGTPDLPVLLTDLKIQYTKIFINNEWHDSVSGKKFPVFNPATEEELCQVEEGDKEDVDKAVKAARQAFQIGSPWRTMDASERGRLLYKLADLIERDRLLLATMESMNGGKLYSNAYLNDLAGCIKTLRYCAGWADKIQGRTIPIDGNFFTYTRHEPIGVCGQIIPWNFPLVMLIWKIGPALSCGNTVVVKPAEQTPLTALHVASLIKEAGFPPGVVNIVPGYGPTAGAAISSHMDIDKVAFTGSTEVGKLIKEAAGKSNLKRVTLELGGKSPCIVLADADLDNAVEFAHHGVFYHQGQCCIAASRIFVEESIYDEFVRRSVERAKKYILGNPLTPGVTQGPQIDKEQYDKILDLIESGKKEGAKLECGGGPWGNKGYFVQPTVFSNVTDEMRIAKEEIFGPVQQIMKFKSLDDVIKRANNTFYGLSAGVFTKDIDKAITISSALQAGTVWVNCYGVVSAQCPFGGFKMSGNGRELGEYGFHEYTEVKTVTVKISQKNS
# * hit, by the source's call; ? = inconclusive; / = not tested or not shown; ! = a repeat was not active; [ ] = another dose, or the depositor's remark. Unless noted, the call rests on the fitted dose curve; in most records, active means well fitted curve in the direction sought with a large enough effect; inconclusive means small, poorly fitted or top-dose-only effect, or another doubt; inactive means no such curve, though single readings can be large; an effect the other way counts as inactive or inconclusive. Potency means the concentration at half of the fitted maximal effect.
SMILES,Lamin A splicing,HttQ103 aggreg,Luc counter,HPGD block,HTT ATP protect,ALDH1A1 block
CC(=O)CCc1ccccc1,/,/,/,-11%,8%,25µM*
O=C(c1cc(C(=O)NCc2ccccc2)c(=O)n(Cc2ccccc2)c1)c1cc(Cl)ccc1O,?,?,3%,16µM*,/,?
CNC(=O)[C@H]1C[C@@H]1[C@H](NP(=O)(c1ccccc1)c1ccccc1)c1ccccc1,/,/,0%,-8%,3%,1%
COc1cc2occc2c2oc(=O)ccc12,-10%,28%,0%,-16%,-46%,-11%
CCN(CC)CCCN=Cc1c(O)n(-c2ccccc2F)c(=O)[nH]c1=O,4%,6%,2%,-8%,-10%[0.074 µM],1%
O=C1NC(=O)C(=Cc2ccc(-c3cc(Cl)ccc3[N+](=O)[O-])o2)C(=O)N1,?,9%,-6%,/,-20%,22µM*
CC(=O)Nc1nc(CCl)cs1,/,-4%,-2%,/,7%,-4%
Cc1cccc(C2=NCC(=O)N(CC(=O)NCc3ccco3)c3sc4c(c32)CCCC4)c1,-4%,11µM*,-4%,28µM*,-4%,20µM*
Cn1ncnc2c(=O)n(C)c(=O)nc1-2,?,5µM*,-1%,-23%,-88%,?
CN1CCc2cc3c(cc2[C@@H]1O)OCO3,-7%,/,-7%[17.1 µM],?,?,?
Cc1cc(Cl)ccc1OCCCC(=O)NCc1cccs1,-19%,14%,-1%,32µM*,-3%[10 µM],3%
N#CC(c1ccc(Cl)cc1)N1CCOCC1 (stereo not drawn),/,0%,3%,/,-8%,22%
O=C(Nc1ccccc1OC(=O)N1CCCCC1)N1CCCCC1,4%,2%,0%,-10%,-6%,-4%
CCOC(=O)CN(C#N)c1nc(N(C)C)nc(N(C)C)n1,/,-10%,3%,/,-24%,10µM*
C=CCN1C[C@H](C)N([C@@H](c2ccccc2)c2ccc(C(=O)N(CC)CC)cc2)C[C@H]1C,/,/,-1%,?,2%,2%
CN1C(=O)NC(=O)C(C)(C2=CCCCC2)C1=O (stereo not drawn),-11%,-3%,3%[39.9 µM],-7%,1%,1%
Cc1ccc(S(=O)(=O)NCC2CCC(C(=O)NCCCN3CCOCC3)CC2)cc1 (stereo not drawn),2%,6%,0%,5%,16%,22µM*
O=c1[nH]c(CN2CC=C(c3ccccc3)CC2)nc2cc(C(F)(F)F)ccc12,-13%,17%,-1%,-9%,17%[10 µM],-6%
C=CCN1C(=O)C2(C(C(=O)OCC)=C(N)Oc3ccccc32)C2=C1CCCC2=O (stereo not drawn),-12%,-8%,1%,-6%,3%,4µM*
CCN1C(=O)C(=C2C=C(C)OC(C)=C2)C(=O)N(CC)C1=S,/,9%,3%,/,13%[10 µM],6%
Cc1ccc(NC(=O)OC(C)CNC(=O)Oc2cccc(C)c2)cc1 (stereo not drawn),14%[46 µM],5%,-1%,/,-82%,20µM*
Cc1ccc(N2C(=O)NC(=O)/C(=C/c3cnn(-c4ccc(C)cc4)c3)C2=O)cc1,-6%,10%,-2%,?,/,2.5µM*
Cc1ccc(C(=O)n2c(N)nc3ccccc32)cc1,/,1%[9.22 µM],11µM*,/,-92%[10 µM],7%
Cc1cc(C=C2C(=O)NC(=O)NC2=O)c(C)n1-c1ccc2c(c1)OCO2,-11%,-10%,-19%,-10%,40%[10 µM],?
O=c1c(O)c(-c2ccc(O)c(O)c2)oc2cc(O)cc(O)c12,?,-26%,0%,20µM*!,?,13µM*!
SMILES,Lamin A splicing,HttQ103 aggreg,Luc counter,HPGD block,HTT ATP protect,ALDH1A1 block
CN(C)C(=S)SC(=S)N(C)C,?,3.2µM*,3%[39.9 µM],-20%,-97%,3.5µM*
CC1CCCN(C(=O)CCl)C1 (stereo not drawn),?,-8%,1%,-6%,/,0.63µM*
Cc1ccc(N2C(=O)NC(=O)C3(Cc4ccccc4N4CCN(c5ccccc5)CC43)C2=O)cc1 (stereo not drawn),0%,-13%,/,/,-32%,22µM*
COc1ccc(-n2c(C)nc3cc(C(=O)N4CCC5(CC4)OCCO5)ccc32)cc1,-11%,0%,-2%,13µM*,14%[1.9 µM],?
COc1ccc(NC(=O)N2CCC3(CC2)OCCO3)cc1OC,-4%,1%,2%,1%,/,16%
CCOc1ccccc1N1CCN(Cc2cccc(OC)c2OC)CC1,-9%,3%,-4%,-7%,-19%,?
CN(C)c1ccc(N=Nc2ccccc2)cc1,/,/,/,-11%,-107%,?
O=P(Nc1cccnc1)(Oc1ccccc1)Oc1ccccc1,3%,0%,-5%,-11%,-11%[10 µM],-17%
COc1c2c(c(CC=C(C)C)c3oc(=O)c(-c4ccc(O)cc4)c(O)c13)OC(C)(C)C=C2,?,/,0%,-17%,/,2%
Cn1c[n+](C)cc1C(O)c1ccccc1 (stereo not drawn),9%,0%,0%,-10%,-12%,-3%
CNC(=O)Oc1cccc(-c2cn3cc(OC(=O)NC)ccc3n2)c1,-7%,23%,-23%,?,/,?
Cc1c2cnn(CC(=O)N3CCC4(CC3)OCCO4)c(=O)c2c(C)n1Cc1ccc(F)cc1,?,-11%,-2%,-10%,0%,-5%
COc1ccc(CN2C(=O)NC(=O)/C(=C/c3ccoc3)C2=O)cc1,/,-16%[9.22 µM],/,/,-20%[10 µM],/
O=C(Oc1ccccc1)N1CCC2(CC1)CN(C(c1ccccc1)c1ccccc1)C2,/,/,-3%,-7%,-57%,?
CC/C=C\C/C=C\C/C=C\C/C=C\C/C=C\CCCC(=O)NCC(=O)O,/,/,-1%,-7%,-19%,7%
O=C(CN1CC(c2ccccc2)CC1=O)NCc1ccc(F)cc1 (stereo not drawn),-8%,13%,1%,-4%,0%,10%
CN(C)c1ccc(N=O)cc1,/,/,/,-14%,-88%,0.4µM*
CCN(CC)C(=O)c1ccc(N2C(=O)C3CC=C(Cl)CC3C2=O)cc1 (stereo not drawn),6%,4%,3%,13µM*,-7%,-6%
CCOC(=O)N1CCN(C(=O)c2ccc3c(=O)n(CCC4=CCCCC4)c(=S)[nH]c3c2)CC1,1%,6%,0%,-14%,-8%,7.9µM*
Cc1[nH]n(-c2ccccc2)c(=O)c1C(C[N+](=O)[O-])c1ccccc1Cl (stereo not drawn),-2%,-5%,-5%,-12%,1%,?
CN(C)CCCNCC(=O)Nc1ccc(Cl)cc1C(=O)c1ccccc1,/,14%,-3%,/,-14%,2.8µM*
